Data from PubChem BioAssay AID1159580 (chemical genetic matrix, 2015).
The whole screen tested about 5,500 compounds, of which about 2,000 (36%) were called active. Inconclusive results (about 18%) are left out. Cut-off read from the data, not from the text of the source: active = normalized growth mostly below about 0.91 (no sharp cut-off); inconclusive = no clear call, values can overlap the other calls; inactive = mostly above about 0.92. This is one part of the list.

Assay: chemical genetic growth profiling, strain panel (AID 1159580);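 note: tested at 20 µM; growth read once vehicle control cultures reached saturation at 30 °C; 1 = growth at the plate median or of vehicle wells; lower values mean less growth of the strain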
Conditions: S. cerevisiae deletion strains, growth OD

Measured: normalized growth

Oc1ccc2c3c1O[C@H]1c4[nH]c5ccccc5c4C[C@@]4(O)C(C2)N(CC2CC2)CCC314 (stereo not given in full)
inactive: locus YAL013W, strain DEP1, active compounds read low 0.989 | locus YAL040C, strain CLN3, active compounds read low 1 | locus YCL061C, strain MRC1 (second series), active compounds read low 1.01 | locus YDR363W, strain ESC2, active compounds read low 1.02 | locus YER002W, strain NOP16, active compounds read low 1.02 | locus YGR078C, strain PAC10, active compounds read low 1.02 | locus YMR263W, strain SAP30, active compounds read low 1.01 | locus YMR307W, strain GAS1, active compounds read low 0.993 | locus YNL175C, strain NOP13, active compounds read low 1.02 | locus YNL197C, strain WHI3, active compounds read low 1 | locus YNL224C, strain SQS1, active compounds read low 1.01 | locus YNL322C, strain KRE1, active compounds read low 0.999 | locus YOR083W, strain WHI5 (second series), active compounds read low 1.01 | locus YPL055C, strain LGE1, active compounds read low 0.987

Fc1ccc(NC(=S)N2CCCN(Cc3ccc(Cl)cc3Cl)CC2)cc1
inactive: locus YAR019C, strain CDC15, active compounds read low 0.989 | locus YBL105C, strain PKC1, active compounds read low 0.984 | locus YBR135W, strain CKS1, active compounds read low 0.992 | locus YBR136W, strain MEC1, active compounds read low 0.985 | locus YBR160W, strain CDC28, active compounds read low 0.982 | locus YDL017W, strain CDC7, active compounds read low 0.982 | locus YDL028C, strain MPS1, active compounds read low 0.99 | locus YDL101C, strain DUN1, active compounds read low 0.985 | locus YDL108W, strain KIN28, active compounds read low 0.992 | locus YDL132W, strain cdc53, active compounds read low 0.989 | locus YDL214C, strain PRR2, active compounds read low 0.987 | locus YDR052C, strain DBF4, active compounds read low 0.986 | locus YDR054C, strain cdc34, active compounds read low 0.982 | locus YDR226W, strain ADK1, active compounds read low 0.973 | locus YDR477W, strain SNF1, active compounds read low 1 | locus YER123W, strain YCK3, active compounds read low 1.02 | locus YER133W, strain GLC7, active compounds read low 1 | locus YFL009W, strain cdc4, active compounds read low 0.992 | locus YFL029C, strain CAK1, active compounds read low 0.979 | locus YFR003C, strain YPI1, active compounds read low 0.984 | locus YFR019W, strain FAB1, active compounds read low 0.998 | locus YFR028C, strain CDC14, active compounds read low 0.997 | locus YGR040W, strain KSS1, active compounds read low 1.01 | locus YGR052W, strain FMP48, active compounds read low 1.09 | locus YGR092W, strain DBF2, active compounds read low 1.01 | locus YHR030C, strain SLT2, active compounds read low 0.903 | locus YHR079C, strain IRE1, active compounds read low 0.964 | locus YHR082C, strain KSP1, active compounds read low 1.15 | locus YHR205W, strain SCH9, active compounds read low 0.989 | locus YIL147C, strain SLN1, active compounds read low 0.977 | locus YJL095W, strain BCK1, active compounds read low 1.02 | locus YJL128C, strain PBS2, active compounds read low 0.959 | locus YJL157C, strain FAR1, active compounds read low 1.01 | locus YJR016C, strain ILV3, active compounds read low 0.992 | locus YJR066W, strain TOR1 (second series), active compounds read low 0.966 | locus YJR066W, strain TOR1, active compounds read low 1.11 | locus YKL048C, strain ELM1, active compounds read low 0.981 | locus YKL067W, strain YNK1, active compounds read low 0.989 | locus YKL101W, strain HSL1, active compounds read low 0.987 | locus YKL193C, strain SDS22, active compounds read low 0.994 | locus YKL203C, strain TOR2, active compounds read low 1.05 | locus YLR133W, strain CKI1, active compounds read low 1.01 | locus YLR403W, strain SFP1, active compounds read low 1.01 | locus YML070W, strain DAK1, active compounds read low 1 | locus YMR001C, strain CDC5, active compounds read low 0.992 | locus YMR205C, strain PFK2 (second series), active compounds read low 0.994 | locus YMR277W, strain FCP1, active compounds read low 0.992 | locus YNL006W, strain LST8, active compounds read low 0.987 | locus YNL020C, strain ARK1, active compounds read low 1 | locus YNL161W, strain CBK1, active compounds read low 0.98 | locus YNL183C, strain NPR1, active compounds read low 1.09 | locus YNL207W, strain RIO2, active compounds read low 0.984 | locus YNL222W, strain SSU72, active compounds read low 0.992 | locus YNL307C, strain MCK1 (second series), active compounds read low 1 | locus YOL078W, strain AVO1, active compounds read low 0.996 | locus YOL136C, strain PFK27, active compounds read low 1.01 | locus YOR061W, strain CKA2, active compounds read low 1.01 | locus YOR119C, strain RIO1, active compounds read low 1.08 | locus YOR231W, strain MKK1, active compounds read low 0.985 | locus YOR329C, strain SCD5, active compounds read low 0.986 | locus YPL031C, strain PHO85, active compounds read low 1.02 | locus YPL153C, strain RAD53, active compounds read low 1.02 | locus YPL204W, strain HRR25, active compounds read low 0.982 | locus YPL209C, strain IPL1, active compounds read low 0.983 | locus YPL256C, strain CLN2, active compounds read low 0.888 | locus YPR025C, strain CCL1, active compounds read low 0.987 | locus YPR106W, strain ISR1, active compounds read low 0.99 | locus YPR111W, strain DBF20, active compounds read low 0.975 | strain NNK1, active compounds read low 0.983 | strain TSCII, active compounds read low 0.984
active: locus YLR113W, strain HOG1, active compounds read low 0.821
